# The other results are listed elsewhere or left out. A number with no mark means an inactive call. No stated cut-off is given here; in the data, active means activation above about 17%; inactive means the rest.
# Biological target: 5-hydroxytryptamine receptor 5A (Homo sapiens) (UniProt P47898)
# Experiment: activation of human 5-HT5A receptor – cell-based, luminescence, confirmation (AID 504915);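 further: 0% = cells with vehicle only and 100% = full reference agonist response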
# Conditions: HTR5A agonist cell assay, at 9.3 µM, active compounds read high
# Sequence of 5-hydroxytryptamine receptor 5A (Homo sapiens) (P47898 whole entry, looked up): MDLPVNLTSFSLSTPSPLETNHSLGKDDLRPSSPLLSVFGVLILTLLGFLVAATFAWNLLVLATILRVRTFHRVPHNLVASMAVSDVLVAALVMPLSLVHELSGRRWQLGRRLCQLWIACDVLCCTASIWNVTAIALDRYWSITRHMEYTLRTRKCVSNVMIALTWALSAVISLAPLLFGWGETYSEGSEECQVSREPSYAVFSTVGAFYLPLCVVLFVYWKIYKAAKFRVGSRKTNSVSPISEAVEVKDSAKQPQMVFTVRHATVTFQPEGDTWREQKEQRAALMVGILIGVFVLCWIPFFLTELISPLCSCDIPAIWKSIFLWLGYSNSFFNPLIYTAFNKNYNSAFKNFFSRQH
smiles,measurement,value
CCCCCCCCCCCCn1ccc(=N)cc1,activation,0.13%

# From PubChem BioAssay AID504915 (The Scripps Research Institute Molecular Screening Center, 2011)
